In the library only some 1.3% were active in any assay of this set; here they are far more common.
PERK inhibitor: human PERK inhibition, primary cell-based screen; Q9NZJ5; CHO PERK-DD fusion, SEAP luminescence translation reporter; inhibition, % at 5.6 µM; actives 0.17% (n = 220,000); AID 1416;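 active = inhibition above the mean inhibition of all tested compounds plus 3 SD, set separately per screening campaign, cut at about 2.9% in these data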;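 note: PERK kinase domain activated by AP20187 dimerizer at 100 nM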
m-calpain inh: inhibitors of pig calpain II; purified calpain II, fluorogenic peptide substrate, 30 min; inhibition, % at 16 µM; actives 0.37% (n = 220,000); AID 1236;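 active = inhibition above about 50%, limit read from the data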
S1P4 agonist: human S1P4 receptor agonism. actives 0.35% (n = 220,000). O95977. AID 1509. activation, % at 4.98 µM. S1P4-expressing cell line, agonist reporter assay; in the data active = activation above about 11%
S1P3 antag: S1P3 (human) receptor antagonism; inhibition, % at 4.98 µM; CHO S1P3 NFAT-BLA reporter, FRET fluorescence, antagonist mode; Q99500; actives 0.27% (n = 170,000);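 active = inhibition above the plate cutoff, the mean inhibition of test wells on that plate plus 3 SD, cut at about 28% in these data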;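 note: cells challenged with S1P at its EC80 of 0.8 µM; blue over green emission ratio from cleaved BLA substrate after 4 h stimulation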
Target sequence (Q99500 whole entry, looked up): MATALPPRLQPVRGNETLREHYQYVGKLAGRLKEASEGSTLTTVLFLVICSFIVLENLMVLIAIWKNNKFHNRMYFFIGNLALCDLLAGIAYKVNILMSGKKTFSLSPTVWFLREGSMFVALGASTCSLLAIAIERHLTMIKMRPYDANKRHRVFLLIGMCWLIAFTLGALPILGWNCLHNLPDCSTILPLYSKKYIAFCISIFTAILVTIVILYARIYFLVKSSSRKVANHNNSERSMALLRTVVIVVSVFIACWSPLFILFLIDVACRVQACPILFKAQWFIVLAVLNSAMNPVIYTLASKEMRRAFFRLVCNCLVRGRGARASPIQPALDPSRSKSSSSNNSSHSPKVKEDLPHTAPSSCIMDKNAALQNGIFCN
S1P4 antagonist: human S1P4 receptor antagonism; O95977; actives 0.26% (n = 220,000); inhibition, % at 4.98 µM; S1P4-expressing cells, antagonist mode, reporter read-out; in the data active = inhibition above about 29%
S1P4 antag cf: human S1P4 antagonism, confirmation; inhibition, % at 4.98 µM; AID 1524; shares compounds with S1P4 antagonist; S1P4-expressing cell line, antagonist mode, reporter read-out; actives 71% (n = 520); in the data active = inhibition above about 30%
S1P1 antag: human S1P1 antagonism as S1P4 antagonist counter-screen; shares compounds with S1P4 antagonist; cell-based S1P1 antagonist counterscreen, inhibition; inhibition, % at 4.98 µM; actives 37% (n = 520); AID 1564; in the data active = inhibition above about 40%;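 note: receptor stimulated with S1P near its EC80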
Hits are given with their value.

What do the screens show for `CCC1(OC(=O)CN)C(=O)OCc2c1cc1n(c2=O)Cc2cc3ccccc3nc2-1` (centres undefined)?
PERK inhibitor: 4.9; m-calpain inh: inactive; S1P4 agonist: inactive; S1P3 antag: inactive; S1P4 antagonist: 91.9; S1P4 antag cf: 63.7; S1P1 antag: inactive

What do the screens show for `CCCn1nc2ccccc2c1P(=O)(N1CCOCC1)N1CCOCC1`?
PERK inhibitor: inactive; m-calpain inh: inactive; S1P4 agonist: inactive; S1P3 antag: 106.2; S1P4 antagonist: inactive

How did COc1ccc(CC(=O)N2CCN(C)CC2)cc1 do in these assays?
PERK inhibitor: inactive; m-calpain inh: inactive; S1P4 agonist: inactive; S1P4 antagonist: inactive

Results for COc1cc(/C=C(/C)[N+](=O)[O-])ccc1OCc1ccccc1Cl ?
PERK inhibitor: inactive; m-calpain inh: inactive; S1P4 agonist: inactive; S1P3 antag: inactive; S1P4 antagonist: 54; S1P4 antag cf: 120; S1P1 antag: 148

How did COc1ccccc1Cn1c(SCC(=O)C(C)(C)C)nc2cc(C(=O)N3CCC4(CC3)OCCO4)ccc2c1=O do in these assays?
PERK inhibitor: inactive; m-calpain inh: inactive; S1P4 agonist: inactive; S1P3 antag: inactive; S1P4 antagonist: inactive

Results for CCNc1nc(Cl)nc(NC(C)C)n1 ?
PERK inhibitor: inactive; m-calpain inh: inactive; S1P4 agonist: inactive; S1P3 antag: inactive; S1P4 antagonist: inactive

How did C/C1=C\[C@@H](C)C/C=C/[C@H]2[C@@H]3O[C@]3(C)[C@@H](C)[C@H]3[C@H](Cc4c[nH]c5ccccc45)NC(=O)[C@]32C(=O)/C=C/C(=O)[C@@H]1O do in these assays?
PERK inhibitor: inactive; m-calpain inh: inactive; S1P4 agonist: inactive; S1P3 antag: inactive; S1P4 antagonist: 33; S1P4 antag cf: 59; S1P1 antag: inactive

What do the screens show for `CC(C)C(=O)Nc1ccc(S(=O)(=O)N2CC3CC(C2)c2cccc(=O)n2C3)cc1` (centres undefined)?
PERK inhibitor: inactive; m-calpain inh: inactive; S1P4 agonist: inactive; S1P3 antag: inactive; S1P4 antagonist: inactive

From PubChem BioAssay
